Screening data: PubChem BioAssay, National Center for Advancing Translational Sciences (NCATS)
This is one part of a sample in which hits are shown more often than they occur.
Cruzain noTriton: inhibitors of Trypanosoma cruzi cruzain without detergent; purified cruzain, Z-FR-AMC fluorescence, no detergent; AID 1476; Potency, µM, hits mostly inhibitors; P25779; 2.3% of 200,000 active; also: nearly all actives have a fitted effect of over 40% in size
Target sequence (P25779 123-467 limits assumed): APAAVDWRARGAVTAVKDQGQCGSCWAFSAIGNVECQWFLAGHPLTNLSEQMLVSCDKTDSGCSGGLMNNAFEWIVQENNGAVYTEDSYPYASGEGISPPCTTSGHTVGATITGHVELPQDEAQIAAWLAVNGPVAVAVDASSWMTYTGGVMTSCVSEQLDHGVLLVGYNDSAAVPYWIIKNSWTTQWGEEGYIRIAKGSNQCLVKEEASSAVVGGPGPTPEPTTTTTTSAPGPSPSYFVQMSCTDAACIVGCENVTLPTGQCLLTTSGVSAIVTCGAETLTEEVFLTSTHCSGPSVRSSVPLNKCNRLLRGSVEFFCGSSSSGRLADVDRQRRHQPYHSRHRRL
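Detergent-free condition (0.00005% Triton X-100) in acetate buffer pH 5.5 with DTT. 1.5 nM enzyme and compound were pre-mixed 15 min, then 2 uM Z-FR-AMC substrate added; reaction progress from fluorescence change between first and third reads (60 s).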
Cruzain Triton: blocks cruzain activity in presence of Triton detergent; P25779; purified cruzain, Z-FR-AMC fluorescence, 0.01% Triton; Potency, µM, most hits filed as inhibitors; 0.43% of 200,000 active; AID 1478; also: nearly all actives have a fitted effect of over 40% in size
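Steps: dispense cruzain (1.5 nM final) in acetate buffer pH 5.5 with DTT and 0.01% Triton X-100; pin-transfer compounds; incubate 15 min RT; add Z-FR-AMC (2 uM final); read fluorescence every 30 s, using the 60 s intensity change.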
NS1 inh: inhibitors of influenza NS1 protein function | Potency, µM (highest dose often 46.1 µM) | 0.4% of 270,000 active; calls by dose curve; also: actives are rising curves; nearly all actives have a fitted effect of over 50% in size
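Recovery from NS1-induced slow growth read by OD600 in budding yeast switched to galactose assay medium (pH 6.0, -URA) at 1:100 dilution. Compound 23 nl per well; the matching strain lacking NS1 serves as control.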
Each line names hits and unclear results; the compound was inactive in the other large screens. Unless noted, calls follow the shape of the dose curve; as a rule, active = well fitted curve in the direction sought with a large enough effect; inconclusive = small, poorly fitted or top-dose-only effect, or another doubt; inactive = no such curve, though single readings can be large; an effect the other way counts as inactive or inconclusive.

CC(C)c1ccc(Nc2sc(C(=O)c3ccccc3)c(N)c2S(=O)(=O)c2ccccc2)cc1	Cruzain noTriton 3.98µM (no result: NS1 inh)
CN(C)c1ccc(CC(=O)c2nc3ccccc3s2)cc1	Cruzain noTriton 20µM
COc1ccc(N2C(=O)C3CCCN3C2c2ccccc2OC)cc1 (stereo not drawn)	none
CCOC(=O)c1c(-c2ccc(C)cc2)csc1NC(=S)NC(=O)c1ccccc1	Cruzain noTriton 25µM
O=[N+]([O-])c1ccc(Sc2ccccn2)nc1	none (no result: Cruzain noTriton, Cruzain Triton)
Cc1ccc(S(=O)(=O)C(CNC(=O)C(=O)NCc2ccc(Cl)cc2)c2cccs2)cc1 (stereo not drawn)	none (no result: NS1 inh)
CC(=O)Nc1ccc2c(c1)nc(CCNC(=O)c1ccccc1)n2C	none
Cc1ccccc1NC(=O)CCC(=O)OCC(=O)c1ccc(-c2ccccc2)cc1	Cruzain noTriton 12.6µM
Cc1nc(NCc2ccccc2)c2nc(-c3ccccc3)n(CCN3CCCC3)c2n1	none (no result: NS1 inh)
Cc1cc(C)c2cc3c(N)c(C(=O)N4CCOCC4)sc3nc2c1	none (no result: Cruzain noTriton, Cruzain Triton)
ClCCCl	none (no result: NS1 inh)
Cc1ccc(C(C)C)c(OCCSc2nc(-c3cccs3)nc3cc(=O)[nH]n23)c1	Cruzain noTriton 7.94µM (no result: NS1 inh)
CCc1ccc2[nH]c3nc(SCC(=O)NNC(=O)c4ccc(C(C)(C)C)cc4)nnc3c2c1	Cruzain noTriton 4µM
CCc1ccccc1Nc1sc(C(=O)c2ccccc2)c(N)c1S(=O)(=O)c1ccccc1	Cruzain noTriton 6.31µM (no result: NS1 inh)
O=c1oc(-c2cccs2)nc2sc3c(c12)CCCC3	Cruzain noTriton inconclusive
CCOC(=O)c1ccc(NC(=O)C(CC)Sc2nc3ccncc3[nH]2)cc1 (stereo not drawn)	none (no result: NS1 inh)
CCOC(=O)Cn1c(-c2nonc2NC(=O)c2ccccc2F)nc2ccccc21	Cruzain noTriton 25.1µM
Cc1ccc(S(=O)(=O)Oc2cc(S(=O)(=O)O)cc3cc(S(=O)(=O)O)cc(N)c23)cc1	none
O=C(Nc1nc2c(s1)CCCC2)c1cc(-c2ccncc2)nc2ccccc12	Cruzain noTriton inconclusive
COC(=O)c1ccc(-n2c(C)cc(C(=O)COC(=O)CC3Sc4ccccc4NC3=O)c2C)cc1 (stereo not drawn)	Cruzain noTriton 25.1µM
C[N+](=O)[O-]	none (no result: NS1 inh)
COc1ccc(-c2[nH]nc3c2C(c2ccccc2OC(=O)N2CCOCC2)C(C#N)=C(N)O3)cc1 (stereo not drawn)	Cruzain noTriton inconclusive
CN(C)C(=O)n1nnnc1Cc1ccc(-c2ccccc2)cc1	none (no result: NS1 inh)
CC(C)(C)c1ccc(C(=O)NC(Cc2c[nH]c3ccccc23)C(=O)OCC(=O)c2ccc(Br)cc2)cc1 (stereo not drawn)	Cruzain noTriton 10µM (no result: NS1 inh)
COc1ccc(-c2noc(N(c3cccc(Cl)c3)c3nc(-c4ccc(OC)c(OC)c4)no3)n2)cc1OC	none (no result: NS1 inh)
c1ccc(-c2nc(-c3cccc4ccccc34)c(Nc3ccc4ccccc4c3)o2)cc1	none (no result: NS1 inh)
CCOC(=O)c1c(C)[nH]c(C2=NNC(=Nc3cccc(Cl)c3)SC2)c1C	Cruzain noTriton 16µM
CCOC(=O)c1c(C)[nH]c(C=O)c1Cc1cccc(Cl)c1	none
Cc1ccc(S(=O)(=O)CC(=O)Nc2nc3c(C)cccc3s2)cc1	Cruzain noTriton 25.1µM (no result: NS1 inh)
CCc1cccc(NC(=O)c2oc3ccc4c(c3c2C)C(=O)CC(C)(C)O4)c1	Cruzain noTriton inconclusive (no result: NS1 inh)
COc1ccc(-n2c(=O)c(C)nc3cnc(Oc4cccc(Cl)c4)nc32)cc1	none (no result: NS1 inh)
CC(C)n1cc(/C=C2\NC(=O)N(c3cccc(Cl)c3)C2=O)c2ccccc21	Cruzain noTriton 25.1µM
CCN(Cc1ccccc1)C(=O)CCc1c(C)nc2c(c(C)nn2-c2ccc(C)c(C)c2)c1C	none (no result: NS1 inh)
COc1cc(OC)cc(-c2nc(-c3ccccc3OC)no2)c1	Cruzain noTriton inconclusive
Oc1ccccc1C1=Nc2nc3ccccc3n2C(c2ccccc2)C1 (stereo not drawn)	Cruzain noTriton 25µM
CC1(C)O[C@H]2[C@@H](O1)[C@@H](On1nnc3ccc(Cl)cc31)O[C@@H]2[C@@H]1COC(C)(C)O1	none
O=C(NCCc1cccs1)C12CN(Cc3ccccc3)CC1C(c1cccc([N+](=O)[O-])c1)=NO2 (stereo not drawn)	Cruzain noTriton 12.6µM
O=C1CCCC1C(O)c1ccc2ccccc2c1 (stereo not drawn)	none (no result: NS1 inh)
Cc1ccc(C)c(NC(=O)CN2CCN(C3CCCCC3)C(=O)C2=O)c1	none (no result: NS1 inh)
CCc1ccc(NC(=O)CCCc2nnc3n(CC(C)C)c(=O)c4sccc4n23)cc1	none (no result: NS1 inh)
O=C(O)c1c(Cl)c(Cl)c(Cl)c(Cl)c1-c1c2cc(I)c(=O)c(I)c-2oc2c(I)c(O)c(I)cc12	Cruzain Triton 12.6µM (no result: NS1 inh)
O=[N+]([O-])c1cccc(-c2csc(Nc3ccccc3)n2)c1	none (no result: Cruzain noTriton, Cruzain Triton)
O=C(O)c1ccccc1NS(=O)(=O)c1cccc2cccnc12	none
Cc1cccc(NC(=S)N/N=C/c2cccc([N+](=O)[O-])c2)c1	none
O=C(CSc1nc2ccsc2c(=O)n1Cc1ccccc1F)NCc1ccccc1Cl	none (no result: NS1 inh)
COCC1=C2c3ccccc3[C@H](C[N+](=O)[O-])C(C(=O)OC)(C(=O)OC)C[C@@H]2n2c(=O)n(-c3ccccc3)c(=O)n2C1	none (no result: NS1 inh)
